Experiment [1] concerns the target Luciferin 4-monooxygenase (Photinus pyralis) (UniProt P08659). Nature of the experiment: qHTS assay to identify small molecule inhibitors of firefly luciferase (AID 1224835). Also: potency is read from the fitted curve at half-maximal effect; nearly all actives have a fitted effect of over 25% in size. The method in brief:
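Inhibition of purified Photinus luciferase is measured by luminescence. Substrate levels (D-luciferin, ATP) sit at their KM values. Each compound is tested in a concentration series.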

The nature of experiment [2]: qHTS assay to identify small molecule antagonists of the estrogen related receptor signaling pathway with the pleiotropic PPARgamma coactivator (PGC) from Tox21 10K library - cell viability counter screen (AID 1224840; active = well fitted cell-killing curve with a large enough effect in the repeat runs, not every such curve was filed as active; also: nearly all actives have a fitted effect of over 40% in size; also: potency is read from the fitted curve at half-maximal effect). The gist of the method:
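Step one, plate 2,000 PGC/ERR cells per well; step two, incubate 6 h at 37 C/5% CO2; step three, pin-transfer compounds; step four, incubate 17.5 h; step five, add CellTiter-Fluor and read fluorescence after 30 min.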
For orientation: In qHTS, concentration-response curves come from the screen itself.

The nature of experiment [3]: qHTS assay to identify small molecule agonists of the hypoxia (HIF-1) signaling pathway (AID 1224846; active = well fitted activation curve with a large enough effect in the signal ratio in the repeat runs, not every such curve was filed as active; the % refers to the signal ratio; also: % is scaled to controls: 0 for no effect and ±100 for the full control effect). The method in brief: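 Steps: seed ME-180 HRE-bla cells (2,000/well, 0.5% dialyzed FBS); incubate 5 hrs at 37C; pin-transfer compounds or DMSO; incubate 17 hrs; add LiveBLAzer B/G substrate CCF4-AM; measure reporter activation by FRET.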
Experiment [4] is described as follows: qHTS assay to identify small molecule agonists of H2AX - cell viability counter screen (AID 1224847; calls by dose curve; also: nearly all actives have a fitted effect of over 30% in size; also: potency is read from the fitted curve at half-maximal effect). The gist of the method:
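Compounds tested at 15 concentrations were incubated 3 hr at 37C with wild-type CHO-K1 cells; cellular ATP-based luminescence (CellTiter-Glo) indicated viability.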

Experiment [5] in a line: qHTS RealTime-Glo MT Cell Viability Assay in HepG2 cells - 24 hour (AID 1224867). Also: nearly all actives have a fitted effect of over 50% in size. Also: potency is read from the fitted curve at half-maximal effect. The method in brief:
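HepG2 suspension premixed with RealTime-Glo reagents is plated at 600 cells per well and left 5 h at 37 C/5% CO2. Compounds in DMSO then go in, and bioluminescence reflecting viable cell number is recorded over 40 h.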

Experiment [6] is described as follows: A CellTox Green Cytotoxicity Assay to monitor cytotoxicity in HEK293 cells - 0 hour (AID 1224869). Also: % is scaled to controls: 0 for no effect and ±100 for the full control effect; nearly all actives have a fitted effect of over 50% in size. The gist of the method:
(§1)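 Cytotoxicity was tracked continuously in HEK293 cells by a DNA-binding dye excluded from viable cells. Compounds were transferred in DMSO 5 h after seeding; fluorescence was recorded at intervals up to 40 h.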

Experiment [7] can be described thus: qHTS RealTime-Glo MT Cell Viability Assay in HepG2 cells - 40 hour (AID 1224870). Also: nearly all actives have a fitted effect of over 50% in size. Also: potency is read from the fitted curve at half-maximal effect. The method in brief:
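Real-time viability: cells seeded at 600 per well together with NanoLuc and cell-permeant prosubstrate, compounds added after 5 h incubation. Luminescence tracked at 0, 8, 16, 24, 32 and 40 h of exposure.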

A short description of experiment [8]: A CellTox Green Cytotoxicity Assay to monitor cytotoxicity in HEK293 cells - 40 hour (AID 1224871). Also: nearly all actives have a fitted effect of over 45% in size. Also: potency is read from the fitted curve at half-maximal effect. The gist of the method:
as §1

Experiment [9] is described as follows: qHTS assay to identify small molecule agonists of the constitutive androstane receptor (CAR) signaling pathway - cell viability counter screen (AID 1224836). Also: % is scaled to controls: 0 for no effect and ±100 for the full control effect; nearly all actives have a fitted effect of over 45% in size. The method in brief:
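23 h treatment, 37 C, 5% CO2. Cell line: HepG2 stably expressing hCAR with a CYP2B6-2.2kb construct. Co-treatment: PK11195, 0.75 uM final. Read-out: CellTiter-Fluor fluorescence intensity.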

Experiment [10] can be described thus: qHTS assay to identify small molecule antagonists of the constitutive androstane receptor (CAR) signaling pathway - cell viability counter screen (AID 1224837). Also: % is scaled to controls: 0 for no effect and ±100 for the full control effect; nearly all actives have a fitted effect of over 45% in size. The method in brief:
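Multiplexed cytotoxicity read-out for the CAR antagonist screen: double-stable HepG2-CYP2B6-hCAR cells co-treated with 50 nM CITCO (final) and compound over 15 concentrations, incubated 23 hr, then assessed by CellTiter-Fluor fluorescence.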

For experiment [11], the target named is Nuclear receptor subfamily 1 group I member 3 (Homo sapiens) (UniProt Q14994). Nature of the experiment: qHTS assay to identify small molecule antagonists of the constitutive androstane receptor (CAR) signaling pathway (AID 1224838). Also: nearly all actives have a fitted effect of over 40% in size. Also: potency is read from the fitted curve at half-maximal effect. The method in brief:
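Compounds were titrated across 15 concentrations onto HepG2 cells double-stably expressing hCAR and a CYP2B6-2.2kb reporter, together with 50 nM CITCO (final). After 24 h at 37 C, luciferase activity was measured by luminescence.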

Experiment [12] has the same target. Kind of experiment: qHTS assay to identify small molecule agonists of the constitutive androstane receptor (CAR) signaling pathway (AID 1224839).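 Also: HepG2 cells stably carrying human CAR and a CYP2B6 luciferase reporter; % is scaled to controls: 0 for no effect and ±100 for the full control effect; nearly all actives have a fitted effect of over 15% in size.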 The method in brief:
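Compounds tested at 15 concentrations on HepG2 cells stably harbouring hCAR and CYP2B6-2.2kb reporter constructs, co-treated with PK11195 (0.75 uM final), 24 h at 37 C; luminescent reporter signal quantified.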

The target in experiment [13] is Thyrotropin receptor (Homo sapiens) (UniProt P16473). Kind of experiment: qHTS assay to identify small molecule agonists of the thyroid stimulating hormone receptor (TSHR) signaling pathway (AID 1224843; calls by dose curve; also: % is scaled to controls: 0 for no effect and ±100 for the full control effect; nearly all actives have a fitted effect of over 45% in size). The method in brief:
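HEK293 cells stably bearing the thyrotropin receptor were plated at 800 cells/well and challenged with compound (30 min, RT). Accumulated cAMP was quantified via cAMP-d2 competing for cryptate-tagged antibody.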

Experiment [14] is described as follows: qHTS assay to identify small molecule agonists of H2AX (AID 1224845; active = well fitted activation curve with a large enough effect in the signal ratio in the repeat runs, not every such curve was filed as active; the % refers to the signal ratio; also: % is scaled to controls: 0 for no effect and ±100 for the full control effect). The method in brief:
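Phospho-H2AX Ser139 measured by HTRF (ex 320 nm; em 665 and 620 nm) after 24 hr antibody incubation. Compounds, 15 concentrations, 0.76% DMSO, were applied to CHO-K1 cells for 3hr at 37C before lysis.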

Experiment [15] is described as follows: qHTS assay to identify small molecule antagonists of the estrogen related receptor signaling pathway with the pleiotropic PPARgamma coactivator (PGC) from Tox21 10K library (AID 1224841; call rule not given here; also: actives are mostly falling curves and most rising ones were filed inactive; nearly all actives have a fitted effect of over 50% in size; also: potency is read from the fitted curve at half-maximal effect). The method in brief: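 Antagonism in this quantitative HTS is taken from loss of luciferase signal in PGC/ERR cells. Cells (2,000/well) are treated with compounds in DMSO after a 6 h settling period and read by One-Glo luminescence after 18 h.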

Experiment [16] is described as follows: qHTS assay to identify small molecule antagonists of the estrogen related receptor (ERR) signaling pathway from Tox21 library (AID 1224848). Also: nearly all actives have a fitted effect of over 50% in size. Also: potency is read from the fitted curve at half-maximal effect. The gist of the method:
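Reading was by luminescence 30 min after ONE-Glo addition. Before that, ERR cells at 2,000 per well had rested 6 h at 37 C/5% CO2 and then received pin-tooled compounds in DMSO for 18 h at 37 C.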

Experiment [17] is described as follows: qHTS assay to identify small molecule agonists of the estrogen related receptor (ERR) signaling pathway from Tox21 library (AID 1224849; calls by dose curve; also: % is scaled to controls: 0 for no effect and ±100 for the full control effect; nearly all actives have a fitted effect of over 15% in size). As to conditions: ERR reporter cell line, ONE-Glo luciferase, 18 h. The gist of the method: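 Agonist signal is luciferase luminescence from an ERR reporter cell line treated 18 h at 37 C with DMSO-dissolved compounds, read 30 min after ONE-Glo addition at room temperature.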

A short description of experiment [18]: qHTS assay to identify small molecule agonists of the hypoxia (HIF-1) signaling pathway - cell viability counter screen (AID 1224844; calls by dose curve). The method in brief: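 Tox21 10K compounds were added to HRE-bla ME-180 cells (0.5% dialyzed FBS) and incubated 17 hrs at 37C; ATP-based CellTiter-Glo luminescence then reported cell viability in the same wells.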
A short description of experiment [19]: qHTS assay to identify small molecule agonists of the estrogen related receptor signaling pathway with the pleiotropic PPARgamma coactivator (PGC) from Tox21 10K library (AID 1224842). Also: % is scaled to controls: 0 for no effect and ±100 for the full control effect; nearly all actives have a fitted effect of over 15% in size. The method in brief:
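Luminescence from One-Glo (30 min, room temperature) measured after PGC/ERR cells had 18 h at 37 C with pinned compound (23 nL in DMSO). Cells had been seeded at 2,000 per well and pre-incubated 6 h.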

A short description of experiment [20]: qHTS RealTime-Glo MT Cell Viability Assay in HEK293 cells - 32 hour (AID 1224868). The method in brief:
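Reads taken at 0, 8, 16, 24, 32 and 40 h from the same wells. HEK293 cells (600/well) carried RealTime-Glo reagents from seeding, with compound added after a 5 h settle at 37 C.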

Where “and” joins values, the source holds several entries; their conditions need not be identical. Equal values may be shown once. Inconclusive results are not listed. Where a structure was tested more than once in an assay, its records may differ in their call. Calls of active or inactive are those of the source. Unless noted, calls follow the shape of the dose curve; as a rule, active = well fitted curve in the direction sought with a large enough effect in the repeat runs; inconclusive = weak or mixed curves; inactive = no such curve, though single readings can be large; an effect the other way counts as inactive or inconclusive.

This is an account of results in PubChem BioAssay (Tox21).

Chain of Nuclear receptor subfamily 1 group I member 3 (Homo sapiens) (Q14994 whole entry, looked up): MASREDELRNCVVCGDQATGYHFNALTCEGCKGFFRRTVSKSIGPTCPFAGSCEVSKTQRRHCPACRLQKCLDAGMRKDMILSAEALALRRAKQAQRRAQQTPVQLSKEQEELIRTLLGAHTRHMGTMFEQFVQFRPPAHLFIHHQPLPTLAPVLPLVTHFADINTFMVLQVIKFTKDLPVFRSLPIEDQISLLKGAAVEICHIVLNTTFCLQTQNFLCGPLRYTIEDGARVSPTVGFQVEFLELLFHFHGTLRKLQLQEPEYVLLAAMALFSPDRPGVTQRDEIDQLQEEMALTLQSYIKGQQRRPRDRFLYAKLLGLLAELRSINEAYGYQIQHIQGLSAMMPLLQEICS
Chain of Luciferin 4-monooxygenase (Photinus pyralis) (P08659 whole entry, looked up): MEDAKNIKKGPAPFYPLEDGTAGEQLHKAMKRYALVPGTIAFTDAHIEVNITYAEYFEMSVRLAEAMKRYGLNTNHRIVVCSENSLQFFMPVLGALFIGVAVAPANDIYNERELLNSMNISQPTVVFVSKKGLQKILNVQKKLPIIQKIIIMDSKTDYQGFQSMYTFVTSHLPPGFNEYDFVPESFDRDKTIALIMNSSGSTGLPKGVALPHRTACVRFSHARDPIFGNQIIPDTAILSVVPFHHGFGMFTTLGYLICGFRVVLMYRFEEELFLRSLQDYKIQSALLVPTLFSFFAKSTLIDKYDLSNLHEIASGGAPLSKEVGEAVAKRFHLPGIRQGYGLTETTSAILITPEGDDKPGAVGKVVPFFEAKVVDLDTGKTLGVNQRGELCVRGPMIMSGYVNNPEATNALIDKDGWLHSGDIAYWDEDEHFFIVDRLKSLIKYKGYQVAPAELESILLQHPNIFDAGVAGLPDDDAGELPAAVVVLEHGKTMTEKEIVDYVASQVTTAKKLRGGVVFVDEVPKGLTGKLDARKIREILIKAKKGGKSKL
Chain of Thyrotropin receptor (Homo sapiens) (P16473 whole entry, looked up): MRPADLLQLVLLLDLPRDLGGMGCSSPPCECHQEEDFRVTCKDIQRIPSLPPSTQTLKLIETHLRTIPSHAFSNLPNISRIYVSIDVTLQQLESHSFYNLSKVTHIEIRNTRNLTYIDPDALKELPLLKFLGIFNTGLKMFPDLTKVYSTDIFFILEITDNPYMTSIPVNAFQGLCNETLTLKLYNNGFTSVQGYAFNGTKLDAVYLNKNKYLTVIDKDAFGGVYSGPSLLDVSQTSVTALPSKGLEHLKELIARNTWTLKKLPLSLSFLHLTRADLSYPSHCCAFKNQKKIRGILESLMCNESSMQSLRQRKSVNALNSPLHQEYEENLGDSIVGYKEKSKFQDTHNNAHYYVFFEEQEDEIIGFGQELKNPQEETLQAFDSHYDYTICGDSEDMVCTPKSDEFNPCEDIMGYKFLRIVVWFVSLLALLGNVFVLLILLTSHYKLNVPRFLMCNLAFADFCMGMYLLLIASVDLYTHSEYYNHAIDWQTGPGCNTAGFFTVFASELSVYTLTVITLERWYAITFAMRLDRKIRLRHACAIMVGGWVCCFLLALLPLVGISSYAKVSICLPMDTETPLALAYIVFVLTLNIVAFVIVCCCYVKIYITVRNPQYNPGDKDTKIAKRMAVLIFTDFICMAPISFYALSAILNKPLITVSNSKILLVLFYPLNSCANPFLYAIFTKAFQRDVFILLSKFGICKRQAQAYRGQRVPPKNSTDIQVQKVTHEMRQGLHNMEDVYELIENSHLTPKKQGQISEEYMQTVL

Turning to `Cc1c(C(=O)O)c(O)cc2c1C(=O)c1c(O)c([C@@H]3O[C@H](CO)[C@@H](O)[C@H](O)[C@H]3O)c(O)c(O)c1C2=O`, the Potency was 34.7 µM (active) and 35.6 µM (active) and 17.4 µM (active) in experiment [1]; 55.3 µM (active) and 56.6 µM (active) and 31 µM (active) in experiment [4]. For the same compound, the Potency result in experiment [2], in experiment [5], in experiment [6], in [7] and in [8] was “inactive” throughout. Moreover, the call in experiment [3] was inactive.
`O=C1O[C@H]([C@@H](O)CO)C(O)=C1O`: the Potency entry in experiment [9], in experiment [10], in [11], in experiment [12], in experiment [2] and in [13] was “inactive” each time. The Potency result in experiment [14], in experiment [4], in experiment [5], in experiment [6] and in [7] was “inactive” each time. Also, in [3], the result was inactive.
As for `Nc1ccc(O)c([N+](=O)[O-])c1`, the Potency in experiment [1] is 79.6 µM (active); in [11] it was 12.2 µM (active). Besides, the Potency result in [15], in experiment [4], in experiment [16], in [5], in [6] and in experiment [7] was “inactive” each time. The outcome in experiment [3] was inactive. In addition, the activity change, positive = activation in experiment [17] (at 92.4 µM (top of the series)) is 60.3% (active).
In the case of `C=CCc1ccc(O)c(OC)c1`, the Potency entry in experiment [9], in experiment [10], in experiment [11], in experiment [12], in experiment [2] and in experiment [13] was “inactive” in each case. Also, the Potency entry in experiment [18], in experiment [14], in [4], in [5], in experiment [6] and in [7] was “inactive” throughout. The compound was classed as inactive in experiment [3].
Regarding `CCCCCCCCCCCCCCCC[N+](C)(C)Cc1ccccc1`, the Potency entry in experiment [9], in experiment [11], in experiment [12], in [19], in experiment [14] and in experiment [6] was “inactive” each time. Besides, the Potency is 63.1 µM (active) and 49.4 µM (active) and inactive in [2]; 31.6 µM (active) and 24.8 µM (active) and 10.6 µM (active) in experiment [15]; 117 µM (active) and 45.8 µM (active) and 49.2 µM (active) in experiment [4]; 11.2 µM (active) and 11.1 µM (active) and 11.9 µM (active) in experiment [16]; 22.6 µM (active) and 15.8 µM (active) and 10.7 µM (active) in experiment [5]; 14.2 µM (active) and 12.5 µM (active) and 8.49 µM (active) in [7]. For the same compound, the Potency in experiment [8] is 50.5 µM (active) and 39.6 µM (active) and 23.9 µM (active). Also, the activity change, positive = activation in [17] (at 42.5 µM (top of the series)) is -56.4% (inactive); in [17] (at 92.4 µM (top of the series)) it was -78.7% (inactive) and -80.7% (inactive).
For the compound `NS(=O)(=O)c1cc2c(cc1Cl)NCNS2(=O)=O`, the Potency entry in experiment [9], in [10], in [2], in experiment [15], in [19] and in experiment [13] was “inactive” in each case. Besides, the Potency entry in experiment [18], in experiment [14], in [4], in experiment [16], in [5] and in experiment [20] was “inactive” throughout. Moreover, the Potency result in experiment [6] and in [7] was “inactive” in each case. The activity change, positive = activation in [17] (at 42.5 µM (top of the series)) is -0.0876% (inactive); in experiment [17] (at 92.4 µM (top of the series)), 0.0385% (inactive) and 5.11% (inactive).
As to `Nc1ccc([N+](=O)[O-])cc1O`, the Potency result in experiment [11], in experiment [18], in experiment [4], in [5], in experiment [6] and in experiment [7] was “inactive” each time. Also, the Potency in experiment [2] was 30.6 µM (active). In addition, in experiment [3], the compound was called inactive.
Consider `CC(=O)CC(c1ccccc1)c1c(O)c2ccccc2oc1=O` (stereo unspecified), for which the Potency result in experiment [9], in [10], in experiment [2], in [14], in [5] and in experiment [6] was “inactive” each time. Besides, the Potency result in experiment [7] and in experiment [8] was “inactive” each time. Further, in [3], the outcome was inactive.
